Experimental data from PubChem BioAssay AID687038 (Broad Institute, 2013).
Active and inactive are the calls of the source.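 Rule for the calls: active = curve showing a falling signal whose half-maximal concentration is at most twice the top valid dose; inconclusive = flat curve with a moderate drop, or an unreliable fit; inactive = the rest.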

Test: miR-21 levels after miR-122 inhibitor treatment, dose response, selectivity assay for miR-122 inhibitor project, cell-based, Huh7, RT-qPCR, dry powder (AID 687038)
Conditions: Huh7 miR-21 levels, qRT-PCR, 48 h; series mostly up to 35 µM

outcome, inactive:
C[C@H]1CN([C@@H](C)CO)S(=O)(=O)c2ccc(C#Cc3ccncc3)cc2O[C@@H]1CN(C)C(=O)C1CCOCC1
Cc1cccc(NC(=O)Nc2ccc3c(c2)C(=O)N(C)[C@@H]2CC[C@@H](CC(=O)NCc4ccccc4Cl)O[C@H]2CO3)c1
COCC(=O)N(C)C[C@H]1Oc2cc(-c3ccc(C#N)cc3)ccc2S(=O)(=O)N([C@H](C)CO)C[C@H]1C
CO[C@@H]1CN(C)C(=O)c2cc(NS(=O)(=O)c3ccc(Oc4ccccc4)cc3)ccc2OC[C@H](C)NC[C@@H]1C
C[C@H]1CN([C@@H](C)CO)C(=O)c2cc(-c3ccc(C#N)cc3)cnc2O[C@H]1CN(C)C(=O)Nc1ccc(C(F)(F)F)cc1
CCOC(=O)N1CCC(NC(=O)c2ccc3nc(N4CCC(C)CC4)sc3c2)CC1
Nc1ccc(Oc2ccc(Cl)cc2)cc1
CCCCN(CCCC)C(=O)CN(C)S(=O)(=O)c1ccc2c(c1)n(C)c(=O)c(=O)n2C
COCC(=O)N(C)C[C@H]1Oc2cc(-c3ccccc3F)ccc2S(=O)(=O)N([C@H](C)CO)C[C@H]1C
CCN(CC)C(=O)c1cccc(NC(=O)c2ccc(Cl)cc2Cl)c1
O=C(Nc1ccc(-c2nc3ccccc3o2)cc1)c1cc(-n2cnnc2)ccc1Cl
C[C@@H]1CN([C@@H](C)CO)S(=O)(=O)c2ccc(C#Cc3ccncc3)cc2O[C@H]1CN(C)C(=O)C1CCOCC1
COCC(=O)N(C)C[C@@H]1Oc2ncc(-c3ccc(C#N)cc3)cc2C(=O)N([C@@H](C)CO)C[C@@H]1C
COc1ccc(S(=O)(=O)N(C)C[C@@H]2Oc3ncc(/C=C/c4ccccc4)cc3C(=O)N([C@@H](C)CO)C[C@@H]2C)cc1
O=S(=O)(NCCc1ccncc1)c1ccccc1
COCC(=O)N(C)C[C@H]1Oc2cc(-c3ccc(C#N)cc3)ccc2S(=O)(=O)N([C@@H](C)CO)C[C@H]1C
C[C@H]1CN([C@@H](C)CO)C(=O)c2cc(C#Cc3ccccc3F)cnc2O[C@H]1CN(C)C(=O)C1CCCCC1
CN1C(=O)c2cc(NC(=O)c3cccc(F)c3)ccc2OC[C@@H]2O[C@H](CC(=O)O)CC[C@@H]21
C[C@H]1CN([C@@H](C)CO)C(=O)c2cc(-c3ccc(C#N)cc3)cnc2O[C@H]1CN(C)Cc1cncnc1
CCOC(=O)N1CCC(NC(=O)c2ccc3c(c2)sc2nc(-c4ccccc4)cn23)CC1
CO[C@@H]1CN(C)C(=O)c2cc(NC(=O)c3cccc(Oc4ccccc4)c3)ccc2OC[C@H](C)NC[C@@H]1C
C[C@H](CO)N1C[C@H](C)[C@@H](CN(C)C(=O)C2CCOCC2)Oc2cc(C#Cc3ccncc3)ccc2S1(=O)=O
OCc1ccc(-c2nn(Cc3ccccc3)c3ccccc23)o1
C[C@@H]1CN([C@H](C)CO)S(=O)(=O)c2ccc(C#Cc3ccncc3)cc2O[C@@H]1CN(C)C(=O)C1CCOCC1
C[C@@H]1CN([C@H](C)CO)S(=O)(=O)c2ccc(C#Cc3ccncc3)cc2O[C@H]1CN(C)C(=O)C1CCOCC1
C[C@H]1CN([C@@H](C)CO)C(=O)c2cc(C#Cc3ccccc3F)cnc2O[C@@H]1CN(C)C(=O)C1CCCCC1
CN1C(=O)c2cc(NC(=O)c3cccc(F)c3)ccc2OC[C@H]2O[C@H](CC(=O)O)CC[C@H]21
CN1C(=O)c2cc(NC(=O)c3cccc(F)c3)ccc2OC[C@@H]2O[C@@H](CC(=O)O)CC[C@@H]21
CN1C(=O)c2cc(NC(=O)c3cccc(F)c3)ccc2OC[C@H]2O[C@H](CC(=O)O)CC[C@@H]21
COCC(=O)N(C)C[C@H]1Oc2cc(C#Cc3cccnc3)ccc2S(=O)(=O)N([C@@H](C)CO)C[C@H]1C
C[C@H](CO)N1C[C@H](C)[C@H](CN(C)C(=O)C2CCOCC2)Oc2cc(C#Cc3ccncc3)ccc2S1(=O)=O
Cc1cc(C(C)(C)C)cc(S(=O)(=O)N2CCOCC2)c1C
